The whole screen tested about 7,900 compounds, of which about 400 (5.1%) showed an effect of 50% or more. The sample as a whole holds a higher share of strong results than the screen did.

Sequence of Parkinson's disease protein 7 (PARK7/DJ1) (Q99497 whole entry, looked up, the tested form may be a part): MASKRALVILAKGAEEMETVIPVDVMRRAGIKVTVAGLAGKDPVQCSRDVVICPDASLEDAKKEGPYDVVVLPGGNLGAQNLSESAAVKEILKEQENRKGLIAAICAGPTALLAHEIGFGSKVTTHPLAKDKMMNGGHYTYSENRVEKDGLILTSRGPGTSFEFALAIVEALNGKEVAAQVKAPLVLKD

This assay concerns the target Parkinson's disease protein 7 (PARK7/DJ1) (human, UniProt Q99497). In words: primary screen, percent inhibition; read as competition with a fluorescent probe by fluorescence polarization; higher = more effect of the substance. As to conditions: 100 µM. The procedure, abridged:
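Covalent fragments at 100 μM final were incubated 2 h with 0.2 μM PARK7, then 20 nM probe JYQ-107 added for a further 2 h. Fluorescence polarization read at 480/520 nm; relative FP loss versus reference controls gave remaining enzyme activity.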
With `CC(Cl)Cc1cc2ccc(O)cc2oc1=O` (stereo not shown), the Inhibition % is recorded as 12.3%. For `COc1ccc(S(=O)(=O)n2ccc(C)n2)cc1C`, the Inhibition % is listed as 2.32%. For `CCc1nccn1S(=O)(=O)c1ccc(Cl)c(C)c1` the value was 1.29%; for `CCN(CCC#N)S(=O)(=O)C=Cc1ccccc1Cl`, 6.99%. Take `O=c1oc2cc(OCC3CO3)ccc2c2c1CCC2` (stereo not shown): the Inhibition % stood at 10.6%.

Take `Cc1cnc(=S)[nH]c1`: the Inhibition % is recorded as 8.44%. For `O=C(CCl)NC(=O)c1ccc(OC(F)F)cc1`, the Inhibition % is recorded as 28.9%. As for `Cl.O=C(CCl)Nc1ncc[nH]1`, the figure is 1.78%. Take `C=CC(=O)N1CCSC2(CCC2)CC1`: the Inhibition % is recorded as 10.9%. Consider `COc1ccc(NC(=O)NC(=O)CCl)cc1`, for which the Inhibition % turned out to be 1.55%. Regarding `N#Cc1ncn(CC2CCCO2)n1` (stereo not shown), the Inhibition % came out at 1.91%.

Regarding `CCc1nn(C)cc1NS(=O)(=O)c1cccc(S(=O)(=O)F)c1`, the Inhibition % is listed as 95.4%. Regarding `COC(=O)c1ccc(Cl)c(S(=O)(=O)F)c1`, the Inhibition % amounted to 9.08%. On to `Cl.Cl.O=C(O)C1CCN(C(=O)C=Cc2nc3ccccc3s2)C1` (stereo not shown), for which the Inhibition % is on record as 9.53%. Take `O=C(CCl)Nc1ccc(N2CCCC2)cc1`: the Inhibition % was determined as 7.34%. For `O=C(Cc1ccc2c(c1)COC2)Nc1cccc(S(=O)(=O)F)c1` the value was 97.6%; for `O=C(CN1C(=O)CCC1=O)Nc1cccc(Cl)c1`, 7.52%.

For the compound `Cc1nc(C#N)c(N2CCN(C(=O)CCl)CC2)o1`, the Inhibition % is 38.4%. Regarding `O=C(c1cccs1)N1CCCC(S(=O)(=O)F)C1` (stereo not shown), the Inhibition % turned out to be 73.5%.

As to `Cc1cc(B2OC(C)(C)C(C)(C)O2)ccc1N`, the Inhibition % turned out to be 8.63%.

`N#CC(=Cc1cccc(Cl)c1Cl)C(N)=O`: the Inhibition % turned out to be 8.01%.

For the compound `O=C(O)c1cc(S(=O)(=O)F)ccc1Cl`, the Inhibition % was 7.95%. As for `O=S(=O)(F)c1ccc(C(F)(F)F)nn1`, the figure is 8.52%; as for `Cc1sc(NC(=O)CCl)c(C#N)c1C`, 9.37%; as for `CN(C(=O)C(C#N)=Cc1ccco1)c1ccc(F)cc1`, 8.11%.

Consider `OB(O)c1ccccc1OCC1CCOC1` (stereo not shown), for which the Inhibition % came out at 5.05%. Consider `O=C1OCCC1Sc1nnc(-c2ccncc2)o1` (stereo not shown), for which the Inhibition % came to 6.02%.

Regarding `CC(c1ccccc1)N(C)C(=O)CCl` (stereo not shown), the Inhibition % is reported as 98.5%. For the compound `O=C(CCl)Nc1ccc(S(=O)(=O)C(F)F)cc1`, the Inhibition % amounted to 65.8%. On to `N#Cc1nccn1Cc1cccc(F)c1F`, for which the Inhibition % worked out at 4.63%.

For the compound `Cn1cnc(NS(=O)(=O)c2ccc(S(=O)(=O)F)cc2)n1`, the Inhibition % was 5.05%. As for `Cc1cc2ncn(CC3CO3)c2cc1C` (stereo not shown), the figure is 20.8%; as for `Cn1ccnc1C(=O)CCl`, 32.3%; as for `C=CC(=O)N1CCC(C(=O)O)(c2ccccc2)CC1`, 2.37%. On to `NC(=O)Cc1ccc(C(=O)CCl)s1`, for which the Inhibition % is 97.4%. Turning to `C=CC(=O)NCC1CCC2(CCCC2)O1` (stereo not shown), the Inhibition % amounted to 4.84%. For `O=C(CCl)Nc1cccc(S(=O)(=O)N2CCCC2)c1`, the Inhibition % is reported as 7.91%. Regarding `C=CC(=O)Nc1c(C)nn(C(C)C)c1C`, the Inhibition % is reported as 0.88%. Take `CC(C)CC(=O)NNS(=O)(=O)c1cccc(S(=O)(=O)F)c1`: the Inhibition % is 98.2%. As for `O=C(O)CC1CC(=O)N1` (stereo not shown), the figure is 65.7%. As for `C=CC(=O)N1CCS(=O)(=O)c2ccccc2C1`, the Inhibition % was determined as 7.33%. Turning to `O=C(O)CC1OB(O)c2ccccc21` (stereo not shown), the Inhibition % is recorded as 0.686%. For `CC1(C)OB(c2cccc(S(N)(=O)=O)c2)OC1(C)C`, the Inhibition % was 2.2%. `Cc1[nH]c(C#N)cc1C(=O)O`: the Inhibition % was determined as 6.7%. Turning to `O=C(CCl)Nc1ccc2c(c1)OC1(CCCCC1)O2`, the Inhibition % came out at 93.3%. Take `COC(=O)c1cccc(NC(=O)CCl)c1`: the Inhibition % was 25.2%. For `COCC1CN(C(=O)c2c[nH]c(C#N)c2)CC(C)(C)O1` (stereo not shown) the value was 10.6%. Turning to `Cc1ccc(CN2CCCN(C(=O)CCl)CC2)cc1.Cl`, the Inhibition % was 13%.

As for `Cc1cc(C=C(C#N)C(=O)O)c(C)n1CC(C)C`, the Inhibition % worked out at 8.48%. In the case of `Cc1ccc(C=CS(=O)(=O)Nc2ccc(C#N)cn2)cc1`, the Inhibition % is given as 11.1%. As for `N#CC1(NS(=O)(=O)c2ccc(S(=O)(=O)F)cc2)CCC1`, the Inhibition % turned out to be 31.4%. With `O=[N+]([O-])c1ccc(C(F)(F)F)c(S(=O)(=O)F)c1`, the Inhibition % is 102%. For `Cn1nccc1C12CCOCC1O2` (stereo not shown) the value was 9.22%; for `O=C(CCl)N(Cc1ccco1)CC(F)(F)F`, 11.9%; for `COc1ccc(S(N)(=O)=O)cc1NC(=O)CCl`, 2.41%. As for `C=CC(=O)N1CCC(CCF)CC1`, the figure is 5.32%. For the compound `C=CC(=O)NC(C)c1csnn1` (stereo not shown), the Inhibition % was 10%. Take `C=CC(=O)N1CCCc2[nH]c3ccc(F)cc3c2C1`: the Inhibition % was 71.3%. As for `O=C(CCl)Nc1nc2c(F)c(F)c(F)cc2s1`, the figure is -4.93%; as for `C=CC(=O)Nc1ccc2c(c1)CCCC(=O)N2`, 4.19%; as for `N#CCCN(C(=O)CCl)c1ccccc1`, 14.9%. As for `Cn1cc(S(=O)(=O)Oc2cnc3ccccc3c2)cn1`, the figure is 6.55%. In the case of `Cc1ccc(S)nc1`, the Inhibition % stood at 7.53%.

Consider `C=CC(=O)N[C@H]1C[C@H](C)S(=O)(=O)c2sccc21`, for which the Inhibition % was 7.51%.

As to `COc1ccc(CNC(=O)n2ccnc2)cc1OC`, the Inhibition % worked out at 6.72%. With `O=S1(=O)CCCC(CCl)C1` (stereo not shown), the Inhibition % worked out at -4.37%. `O=C(CCl)c1sccc1Cl`: the Inhibition % was determined as 94.4%.

The record behind these values is paper PMC9574860, “Chemical Toolkit for PARK7: Potent, Selective, and High-Throughput” (Journal of Medicinal Chemistry, 2022).
